# Test results published in PubChem BioAssay (NCI).
# Compounds without any hit were thinned out: in the full panel of roughly 83,000, 20% have a hit.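 How to read the values: 0–100, growth inhibition (40 = 60% inhibited); 0, no net growth; -100 to 0, cell death (-40 = 40% of starting cells died; -100 = all dead).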 Active and inactive are the calls of the source. Rule for the calls: active = growth percent below 10; inactive = the rest.
# Test system: IGROV1 ovarian
# Experiment: NCI-60 one-dose screen, 48 h (100 = growth as untreated, 0 = no growth, -100 = all killed)
# Details: 10 µM unless noted
row,SMILES,growth
1,C=C1C(=O)O[C@@H]2C[C@@H](C)[C@H](OC)CC(=O)[C@](C)(OC(C)=O)C[C@H](OC(=O)/C(C)=C\C)[C@@H]12,90.1% (inactive)
2,O=C1[C@H]2Cc3c([nH]c4ccccc34)[C@@H](c3ccc(Cl)cc3)N2C(=O)CN1C1CCN(Cc2c(Cl)cccc2Cl)CC1,-44.1% (active)
3,COc1ccc(Cn2cc3c(c2-c2ccccc2)CCCc2cnoc2-3)cc1,51.5% (inactive)
4,COc1ccc(-c2oc3cc(O)cc(O)c3c(=O)c2OC)cc1O,39.8% (inactive)
5,N/C(=N\OC(=O)CSc1nc2ccccc2s1)c1ccc2ccccc2c1,97.3% (inactive)
6,CCOC(=O)C1=C(C)Nc2nc3ccccc3n2C1c1ccccc1 (stereo not drawn),91.6% (inactive)
7,CS(=O)(=O)c1ccc(-c2nn(-c3ccccc3)cc2/C=N/NC(=O)c2ccncc2)cc1,104% (inactive)
8,Cc1cc(O)c2c(c1)C(=O)C(c1c(C)cc3c(c1O)C(=O)C=CC3=O)=CC2=O,108% (inactive)
9,N#Cc1c(NC(=O)c2ccccc2C(F)(F)F)sc2c1CCC(=O)C2,15.2% (inactive)
10,CCOC(=O)C1=C(C)N=C2Sc3ccccc3N2C1c1ccccc1 (stereo not drawn),77.3% (inactive)
11,CN(C)c1ncc(/C=C2\SC(=S)N(Cc3ccccc3Cl)C2=O)s1,70.8% (inactive)
12,CCN1C(=O)N(CC)C2SC(N/N=C/c3ccc(OC)cc3)=NC21 (stereo not drawn),23.2% (inactive)
13,O=C1[C@@H]2Cc3c([nH]c4ccccc34)[C@H](c3c(Cl)cccc3Cl)N2C(=O)CN1C1CCN(Cc2c(F)cccc2F)CC1,59.5% (inactive)
